93 molecules from PubChem BioAssay AID463173 (ICCB-Longwood Screening Facility, Harvard Medical School, 2010) can be followed below.

Among all 52,000 compounds or so, about 4,300 (8.3%) were called active. Many of the other results were omitted from the sample, so actives are more common in it than they were. A number with no mark means an inactive call. Cut-off read from the data, not from the text of the source: active = survival mostly below about 52% (no sharp cut-off); inactive = mostly above about 56%.

The test deals with DeltatarO mutant. As to the kind of experiment: growth inhibition of S. aureus wild type versus tarO mutant, primary screen, teichoic acid synthesis inhibitors, RN4220, OD600 (AID 463173). The settings on record: OD600, 18 h, hits give low values, screened at 18.75 µg/mL (by protocol).
On to `Cc1ccc(Nc2c(-c3ccccn3)nc3ccc(Br)cn23)cc1`, for which the survival is 72%.
For `CCCNC(=O)c1ccc2nc(CCc3ccccc3)oc2c1` the value was 78%; for `Cc1ccc(Sc2c(C)nn(C(=O)COc3ccccc3Br)c2C)cc1`, 88%; for `CCOC(=O)c1cc(-c2ccc(C)cc2)nn1Cc1ccccc1`, -12% (active).
As to `COc1ccccc1N(CC(=O)NCCSCc1ccccc1)S(C)(=O)=O`, the survival was 70%.
Take `CC(=O)Nc1nonc1-c1nnc(SCc2ccccc2)n1C`: the survival is 44%.
For `COc1ccc(-n2ccnc(NCc3cccs3)c2=O)cc1OC` the value was 85%.
As for `Cc1ccn2c(Nc3ccc4c(c3)OCO4)c(-c3ccc(C)o3)nc2c1`, the figure is 81%; as for `CCOc1ccc(Br)cc1C1NC(=O)c2c(sc3c2CCN(C)C3)N1` (stereo not drawn), 60%.
Turning to `CCc1ccc(NC(=O)CC2C(=O)N(c3ccc(C)cc3)C(=O)N2CCc2ccncc2)cc1` (stereo not drawn), the survival is 81%.
For `CCOc1ccc(-n2c(SCC(=O)c3ccccc3)nc3c([nH]c4ccccc43)c2=O)cc1`, the survival was 131%.
Turning to `Cc1ccccc1OCCSc1nc2ccc(NC(=O)c3ccco3)cc2s1`, the survival was 25% (active).
For `Cc1ccc(C)c(NC(=O)c2ccc3c(c2)CCN3S(=O)(=O)c2ccccc2)c1` the value was 40% (active).
As for `COc1ccc(C2C=C(c3cccc(OC)c3)Nc3c(C(=O)Nc4ccccc4)cnn32)cc1` (stereo not drawn), the figure is 52%; as for `COc1cccc([C@H]2Nc3ccc(S(=O)(=O)Nc4cc(C)ccc4C)cc3[C@H]3C=CC[C@H]32)c1`, 52%.
For `CCOC(=O)c1cc2c(=O)n3ccccc3nc2n(Cc2ccco2)c1=NC(=O)c1ccccc1Br` the value was 71%; for `COc1ccc(NC(=O)CN2CCC(n3c(C)nc4cc(F)ccc43)CC2)c(OC)c1`, 104%.
For `COc1ccccc1C(=O)NC1(C(F)(F)F)NC(=O)N(CCc2ccccc2)C1=O` (stereo not drawn), the survival is 73%.
For `CCOC(=O)c1ccc(NC(=O)CCCc2nc(-c3ccccc3Cl)no2)cc1` the value was 36% (active).
For `CC1CCCN(C(=O)CCS(=O)(=O)c2cc3c(cc2Cl)NC(=O)CO3)C1` (stereo not drawn) the value was 84%.
For the molecule `FC(F)(F)c1cccc(N2CCN(c3ncnc4c3nc3n4CCCC3)CC2)c1`, the survival is 95%.
For `CCOC(=O)c1cc(-c2ccc(OC)cc2)n(CCC(=O)NC2CCCCC2)c1C` the value was 115%; for `CCOc1ccc(N2CC(c3nc4ccccc4n3CCCOc3ccccc3OC)CC2=O)cc1` (stereo not drawn), 81%.
For `CCc1ccc(OC(C)c2nc(-c3ccc(-n4cccc4)cc3)no2)cc1` (stereo not drawn) the value was 48%; for `CCN(c1ccc(C)cc1C)S(=O)(=O)c1nnc(NC(=O)c2ccccc2OC)s1`, 55%.
In the case of `Cc1ccccc1S(=O)(=O)Cc1ccc(C(=O)N2CCN(c3cccc(Cl)c3)CC2)o1`, the survival is 54% (active).
As for `CCc1ccc2c(c1)c(=O)c(C(=O)c1ccc(C)cc1)cn2CC(=O)Nc1ccc2c(c1)OCCO2`, the figure is 61%; as for `COC(=O)c1ccc(NC(=O)C(=O)NCCc2csc3nc(-c4ccccc4F)nn23)cc1`, 76%; as for `Nc1nc(N)c(S(=O)(=O)c2ccccc2)c(Nc2ccc(Br)cc2)n1`, 44% (active).
As for `CC1(C)Cc2ccccc2C(=NCCC(=O)O)N1`, the figure is 79%; as for `O=S(=O)(NCC(c1ccco1)S(=O)(=O)c1cccs1)c1ccc(Cl)cc1` (stereo not drawn), 92%.
As for `CC(=O)N1CCc2nc3sc(C(=O)Nc4ccc(Cl)cc4F)c(N)c3c(C(F)(F)F)c2C1`, the figure is 75%; as for `CC1=C(C(N)=O)C(c2cccc(C)c2)n2nc(-c3cccc(C)c3)nc2N1` (stereo not drawn), 66%.
In the case of `Cc1cccc(-c2noc(CN(C3CCCCC3)S(=O)(=O)c3ccc(F)cc3)n2)c1`, the survival is 71%.
In the case of `CC(C)(Cc1ccc(O)cc1)NC(=O)c1ccccc1`, the survival was 86%.
As for `CCOC(=O)c1[nH]c(C)c(CCC(=O)NC(C)c2ccccc2)c1C` (stereo not drawn), the figure is 83%.
As for `Cc1cccc(C(=O)Nc2nc3c(s2)CCCC3)c1`, the figure is 67%.
As for `CCOC(=O)C1CCCN(c2c(C(=O)c3ccc(C)cc3)cnc3ccc(OCC)cc23)C1` (stereo not drawn), the figure is 10% (active); as for `COc1ccc(-c2noc(COc3ccc(Br)cc3C)n2)cc1OC`, 33% (active).
On to `O=C(Cc1ccccc1)Nc1nnc2n1CCS2`, for which the survival was 71%.
For `C=CCn1c(C(NC(=O)c2ccc(Cl)cc2Cl)C(C)C)n[nH]c1=S` (stereo not drawn) the value was 81%.
As for `CCCc1ccc(OC(C)C(=O)Nc2sc3c(c2C(=O)OC)CCCCC3)cc1` (stereo not drawn), the figure is 9% (active); as for `CCOCCCNC(=O)C(Cc1ccccc1)NS(=O)(=O)c1ccc2c(c1)c(=O)n(C)c(=O)n2C` (stereo not drawn), 88%; as for `Cc1ccc2oc(=O)n(CCNC(=O)Nc3ccccc3Cl)c2c1`, 72%.
As for `Cc1ccc(-c2ccc(CCC(=O)O)n2-c2ccc(C(N)=O)cc2)cc1`, the figure is 60%.
On to `N#Cc1c(NC(=O)C(F)(F)F)oc(-c2ccccc2)c1-c1ccccc1`, for which the survival is 12% (active).
For `Nc1c(-c2nc(-c3ccc(Cl)cc3)cs2)c2ccccn2c1C(=O)c1ccc2c(c1)OCO2`, the survival is 101%.
As for `Cc1cccc(OCc2nc(C#N)c(NCc3ccccc3Cl)o2)c1`, the figure is 53%; as for `CC1CCN(S(=O)(=O)c2nnc(NC(=O)c3cccc(Cl)c3)s2)CC1`, 23% (active).
For `CCOc1cc(-c2nc(-c3ccc(-c4ccccc4)nc3OCC)no2)cc(OCC)c1OCC` the value was 53%.
On to `CCOC(=O)c1c(NC(=O)C2c3ccccc3Oc3ccccc32)sc(C)c1C`, for which the survival was 12% (active).
For `Cc1nn(C(=O)c2ccccc2F)c(C)c1S(=O)(=O)N1CCCCCC1` the value was 83%.
For `CCOc1ccc(C(=O)NCCn2cc(SCC(=O)Nc3ccccc3)c3ccccc32)cc1` the value was 71%; for `O=C(NC1CCCC1)c1ccc(CSc2nc3cccnc3n2Cc2ccccc2)cc1`, 95%; for `CCn1c(SCc2ccccc2C)nc(=O)c2c(C(=O)OC)cc(C3CC3)nc21`, 71%.
As to `CC(=O)N1CCC(N(Cc2ccco2)C(=O)Nc2ccc(C)c(Cl)c2)CC1`, the survival was 128%.
As for `CCOC(=O)C1CCN(C(=O)c2ccc3c(c2)sc2nc(-c4ccc(C)cc4)cn23)CC1`, the figure is 98%.
For `CCOc1cc(CNC(=O)CN2CCSc3ccccc32)cc(OCC)c1OCC` the value was 85%; for `COc1ccc(OC)c(CCNC(=O)c2cc3c(-c4ccccc4F)nn(C)c3s2)c1`, 54%; for `O=C(CSc1nc2c([nH]c3ccccc32)c(=O)n1-c1ccccc1)N1CCCCCC1`, 95%.
For `COc1ccc(Cl)cc1Nc1cc(C)nc2nc(-c3ccccc3C)nn12` the value was 70%; for `CCCCN(C)CCNC(=O)CN1C(=O)CSc2ccc(S(=O)(=O)N3CCCCC3)cc21`, 113%.
Take `CCOC(=O)c1ccccc1NC(=O)Nc1cc2c(cc1N1CCCC1)n(C)c(=O)n2C`: the survival was 108%.
As for `CCCCSc1nnc2n(-c3cccc(C)c3)c(=O)c3c4c(sc3n12)CCCC4`, the figure is 1% (active); as for `NC(=O)C1CCN(C(=O)c2cc(-c3ccccc3)on2)CC1`, 98%.
For `COc1cccc(/C=C(\C#N)c2nc3ccc(C)cc3[nH]2)c1` the value was 46%; for `Cc1ccccc1-c1nnc(SCC(=O)N(C)c2ccccc2)o1`, 79%.
For `COc1cccc(NC(=O)c2nnn(Cc3ccc(OC)c(Br)c3)c2N)c1` the value was 57%; for `CN1C(C(=O)Nc2ccc(F)cc2F)=CC(c2cccs2)=NS1(=O)=O`, 99%; for `Cc1cc(C)cc(-n2ccnc2SCC(=O)Nc2nc3ccccc3s2)c1`, 71%.
`Cc1ccc(NC(=O)COc2ccc3oc4c(c3c2)CCCC4)cc1C`: the survival was 70%.
Consider `CCCOc1ccc(C(=O)N(Cc2ccc(N(C)C)cc2)CC2CCCO2)cc1` (stereo not drawn), for which the survival was 64%.
For `CCOCCc1nn2c(=O)cc(COC(=O)CNC(=O)c3cccc(C)c3)nc2s1` the value was 70%; for `Cn1c(SCc2ccccc2F)nc2c([nH]c3ccccc32)c1=O`, 97%.
For `Cc1ccc(-c2nn(-c3ccc(F)cc3)c3c2cnc2cc(F)c(F)cc23)cc1` the value was 82%.
For `CCOC(=O)CC(NC(=O)Cn1nnc(-c2ccc(C(F)(F)F)cc2)n1)c1ccccc1Cl` (stereo not drawn) the value was 73%; for `CCOC(=O)c1c(Nc2ccc(OC)cc2)nnc(-c2ccccc2)c1-c1ccccc1`, 7% (active); for `O=C(Cn1c(=O)nc(-c2ccccc2)c2ccccc21)Nc1cccc(C(F)(F)F)c1`, 104%.
Turning to `COc1ccccc1CNC(=O)CSc1ncc2c(n1)-c1ccc(Cl)cc1N(Cc1ccccc1)S2(=O)=O`, the survival is 32% (active).
As for `CCCCC1CCC(C(=O)N2CC(=O)Nc3ccc(F)cc3C2c2ccc(F)cc2)CC1` (stereo not drawn), the figure is 38% (active).
As for `COCCN1C(=O)c2[nH]nc(-c3c(C)cc(C)cc3O)c2C1c1cccc(O)c1` (stereo not drawn), the figure is 57%; as for `O=C(CSc1nnc(-c2cccs2)o1)N1c2ccccc2CCc2ccccc21`, 70%; as for `CC(C)(C)c1ccc(OCc2nc3ccccc3n2CCOc2ccccc2)cc1`, 10% (active).
For `Nc1ncc(S(=O)(=O)NCc2ccccc2)cn1` the value was 70%; for `CCOc1ccc(S(=O)(=O)c2cc3cccc(OCC)c3oc2=O)cc1`, 100%; for `CCc1cccc(NC(=O)Cn2nc3c4cc(F)ccc4n(Cc4cccc(C)c4)cc-3c2=O)c1`, 84%.
In the case of `Cc1c(NC(=O)c2ccc(-c3cccc([N+](=O)[O-])c3)o2)cccc1-c1nc2cc(Cl)ccc2o1`, the survival is 52%.
For `OCCN(CCO)CC(O)Cn1c2ccc(Br)cc2c2cc(Br)ccc21` (stereo not drawn) the value was 2% (active).
As for `COc1ccc(-c2noc(CN(C(=O)c3ccc(C)cc3C)C(C)C)n2)cc1`, the figure is -3% (active).
As for `CCOCCc1nn2c(=O)cc(COC(=O)c3ccccc3NC(=O)c3cccs3)nc2s1`, the figure is 58%.
Turning to `O=C(c1ccc2c(c1)N(Cc1ccccc1)C(=O)c1ccccc1S2(=O)=O)N1CCCCCC1`, the survival was 70%.
For `CCOc1ccccc1NC(=O)CCc1c(C)nn(-c2ccc(N3CCOCC3)nn2)c1C` the value was 80%.
For `CC(C)c1cnc2c(c1SCC(=O)Nc1cccc([N+](=O)[O-])c1)c(=O)n(C)c(=O)n2C` the value was 69%.
